# This is part of a sample that, as a whole, favours compounds with a hit. Of some 83,000 tested, about 20% had one in any assay.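 In brief: 96-well plates, 48 h treatment, single concentration, percent growth endpoint.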 Unmarked numbers belong to inactive results. Activity calls are given as the source filed them. Rule for the calls: active = growth percent below 10; inactive = the rest.
# Assays:
# Assay in all cases: NCI-60 one-dose screen, 48 h (100 = growth as untreated, 0 = no growth, -100 = all killed)
# Conditions in all cases: 10 µM unless noted
# SK-MEL-2 melanoma = test system: SK-MEL-2 melanoma
# EKVX NSCLC = test system: EKVX NSCLC
# SN12C renal = test system: SN12C renal
# UO-31 renal = test system: UO-31 renal
# TK-10 renal = test system: TK-10 renal
# ACHN renal = test system: ACHN renal
# CAKI-1 renal = test system: CAKI-1 renal
# A498 renal = test system: A498 renal
# CCRF-CEM leukemia = test system: CCRF-CEM leukemia
# MOLT-4 leukemia = test system: MOLT-4 leukemia
Structure (SMILES),growth (SK-MEL-2 melanoma),growth (EKVX NSCLC),growth (SN12C renal),growth (UO-31 renal),growth (TK-10 renal),growth (ACHN renal),growth (CAKI-1 renal),growth (A498 renal),growth (CCRF-CEM leukemia),growth (MOLT-4 leukemia)
COc1ccc(/C=N/NC(=O)CSc2nc(-c3cnccn3)cc(-c3cccs3)c2C#N)cc1OC,102%,85.9%,91.1%,89%,123%,83%,88.1%,38.2%,93.9%,90.8%
CC(C)C(/C=C/c1[nH]ncc1-c1cc(Cl)ccc1O)N1CCOCC1 (stereo not given),91.3%,95.9%,97.7%,70%,119%,92.8%,69.7%,81.7%,97.7%,86%
CNC(=O)c1cc(Oc2ccc3c(c2)sc2nc(-c4ccc(N(C)C)cc4)cn23)ccn1,59.7%,53.8%,43%,33%,77.2%,21.7%,32.3%,7.34% (active),9.49% (active),15.1%
CC(=O)OC[C@]12CC[C@@H](C(=O)/C=C/c3cccnc3)[C@@H]1[C@H]1CC[C@@H]3[C@@]4(C)CC[C@H](OC(C)=O)C(C)(C)[C@@H]4CC[C@@]3(C)[C@]1(C)CC2,-35.9% (active),21.8%,19%,12.1%,38.5%,-55.5% (active),12.2%,-47.7% (active),2.41% (active),-5.14% (active)
CCc1cc(OC(=O)N2CCC(N3CCCCC3)CC2)ccc1Nc1cc(-c2ccc(-n3cccn3)cc2)[nH]n1,95.9%,97%,77.7%,46%,95.7%,42.9%,48.4%,71.3%,7.95% (active),18.9%
Cc1ccc(C(=O)Nc2ccc(CNCCN3CCOCC3)c(C(F)(F)F)c2)cc1C#Cc1cnc2cccnn12,-7.32% (active),41.2%,26.5%,19%,51.4%,22.8%,17.2%,-1.13% (active),10.1%,4.38% (active)
N#C/C(=C\c1cccc2c1OCO2)C(=O)Nc1sc2c(c1C#N)CCCC2,106%,87.8%,98.3%,82.6%,120%,109%,86.1%,98.6%,108%,102%
CN1CCN(c2ccc(Nc3nc(NCCNC(=O)c4ccc(F)cc4)c4sccc4n3)cc2)CC1,104%,92.7%,84.2%,65.5%,128%,67.8%,57.9%,125%,38.2%,23.4%
COc1ccc(C2c3[nH]c4ccc(Cl)cc4c3CCN2c2oc(CO)nc2C#N)cc1 (stereo not given),81.6%,59.4%,66.4%,54%,93.9%,45.3%,36.5%,68.7%,37.3%,29.3%
CCCC[n+]1ccc(SCC(=O)n2ccc3ccccc32)c2ccccc21,99.9%,88.1%,96.5%,76.5%,141%,104%,81.9%,111%,87.3%,83.1%
C[C@]12CC[C@H]3[C@@H](CC=C4C[C@@H](O)CC[C@@]43C)[C@@H]1CC[C@@H]2[C@](C)(O)CCc1cccnc1,79.8%,36.7%,79.9%,63.8%,84.3%,60.7%,69.1%,72.8%,59.8%,48.9%
COc1ccc(NC2=C(Br)C(=O)C(C)=C(C)C2=O)cc1OC,106%,80.8%,100%,83.5%,165%,99.7%,99.1%,95%,-27.9% (active),-41.6% (active)
C[C@H](Nc1ncnc2ccc(-c3cnc(Cl)c(NS(C)(=O)=O)c3)cc12)c1ccccc1,-84.9% (active),-34.3% (active),13.4%,-63.5% (active),-82.3% (active),9.8% (active),-22.4% (active),-23.8% (active),7.38% (active),-16.5% (active)
CC(C)(C)c1cc(NC(=O)Nc2ccc(-c3cn4c5c(sc4n3)CCc3cn(CCCN4CCCCC4)cc3-5)cc2)no1,108%,-80.5% (active),-86.3% (active),-70.3% (active),-89.3% (active),-99.7% (active),-97.2% (active),74.5%,3.37% (active),-10.9% (active)
Cc1csc(/N=C(N)/N=C(\N)c2cccc(Br)c2)n1,101%,88.9%,90.7%,86.4%,149%,97.7%,85.7%,81.5%,98.6%,96.5%
CC(=O)N1N=C(c2cc3ccccc3oc2=O)CC1c1cn(-c2ccccc2)nc1-c1ccc(C)cc1 (stereo not given),108%,98.3%,98.8%,83.2%,105%,97.8%,92%,101%,102%,108%
Cc1cc(Br)ccc1-n1cc(C#N)c(N)c1C(=O)c1ccc(Br)cc1,108%,97.8%,110%,80.1%,87%,97.2%,91.6%,114%,96.6%,108%
CCc1nnc(NC(=O)c2cc(-c3ccc(Cl)cc3Cl)oc2C)s1,108%,99.4%,83.7%,85.1%,114%,50.9%,80.9%,97.4%,97.6%,99.3%
CCOC(=O)C1=C(C)NC(C)=C(C(=O)OCc2ccccc2)C1c1cccc(C#N)c1 (stereo not given),24.9%,37.1%,36.5%,43.8%,83.7%,47.1%,32.4%,-4.45% (active),25.5%,31.5%
CCN(CC)S(=O)(=O)c1ccc(-c2nc(C(Cl)Cl)nc3cc(C)nn23)cc1,89.4%,25.8%,58.6%,46.4%,79.4%,8.7% (active),29.6%,74.8%,48.9%,36.1%
CCOC(=O)c1ccc(NC2=C(Cl)C(=O)c3nc(C)ccc3C2=O)cc1,78.2%,68.4%,75.8%,2.37% (active),99.4%,-9.88% (active),75.4%,68.3%,6.88% (active),16.3%
NC1CC2(CCN(c3cnc(C(=O)Nc4cc(F)cc5cccnc45)cn3)CC2)C1,101%,81.9%,72.5%,76.1%,88%,79%,79.3%,74.3%,34.7%,40.8%
Cn1c(SCC(=O)c2ccc(Br)cc2)nc2ccccc2c1=O,102%,82.2%,96.6%,75.9%,117%,96.1%,85.4%,92.7%,91.9%,99%
O=[N+]([O-])c1ccc(NC(=S)NNC(=S)Nc2ccc(Br)cc2)cc1,105%,83.5%,88.3%,70%,127%,70.8%,75.6%,82.5%,89.1%,74.9%
Cc1ccc(NC2=C(Cl)C(=O)c3nc(C)ccc3C2=O)c(C)c1,4.04% (active),49.1%,-69.1% (active),-13% (active),126%,-24.7% (active),85.5%,60.5%,1.19% (active),1.38% (active)
NC1[C@H]2CN(c3cnc(C(=O)Nc4cc(F)cc5cccnc45)cn3)C[C@@H]12 (stereo not given in full),92.5%,82.1%,69.8%,44.6%,87.7%,32.5%,49.9%,75.4%,30%,18.1%
